The list is not random: actives were taken first. Their share in the collection is about 12%.
CHOP inh: blocks CHOP induction under ER stress; inhibition, % at 10 µM; 220,000 compounds, 3.8% hits; AID 2732; CHO-K1 CHOP-promoter luciferase, tunicamycin-induced, 15-18 h;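 active = compounds that reduced the stress-induced luciferase reporter signal by more than about 70% of percent inhibition, limit read from the data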
Arbovirus inh: blocks arbovirus infection | arbovirus infection cell-based antiviral screen | inhibition, % at 10 µM | 200,000 compounds, 0.37% hits; in the data active = inhibition above about 30%
WT yeast gro inh: growth inhibition of WT yeast, mitochondrial fusion screen. mitochondrial fusion phenotypic screen, WT strain. inhibition, % at 10 µM. 190,000 compounds, 2.1% hits. AID 1362; in the data active = inhibition above about 58%; tested in S. cerevisiae
L major viab: inhibitors of Leishmania major promastigote growth; Leishmania major promastigotes, resazurin fluorescence viability; inhibition, % at 10 µM; 200,000 compounds, 9% hits; in the data active = inhibition above about 50%;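 also: promastigotes grown with compound for 44 hours at 28 °C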
Each line names hits and unclear results; the compound was inactive in the other large screens.

O=C(CN1CCCCCC1)Nc1ccc(Oc2ccccc2)cc1	L major viab 62
O=C1CCC([N+](=O)[O-])C(c2ccc(Cl)cc2)N1 (configuration not stated)	none
N#C/C(=C\c1cn(Cc2ccccc2)c2ccccc12)C(=O)NCc1ccco1	L major viab 51
COc1ccccc1N1CCN(CCCCOc2cccc3ccccc23)CC1	CHOP inh 84
O=C(Nc1ccc2c(c1)nc1n2CCN(Cc2ccccc2)C1)c1cccs1	WT yeast gro inh 63
CC(O)CNC12CC3CC(CC(C3)C1)C2 (configuration not stated)	none
Cc1cc(NC(=S)NC(=O)CC(C)C)ccc1Br	CHOP inh 83 (no result: WT yeast gro inh)
COc1ccc(/C=C/C(=O)N2CCCc3ccccc32)cc1	L major viab 60
CSc1nccc(-c2nn(-c3ccc(C)cc3)ccc2=O)n1	L major viab 100 (no result: CHOP inh)
COC(=O)c1scc(C)c1N1C(=O)c2ccccc2C1=O	none (no result: Arbovirus inh, WT yeast gro inh, L major viab)
CC(=O)Nc1ccccc1P(=O)(c1ccccc1)c1ccccc1OC(C)=O (configuration not stated)	none (no result: Arbovirus inh, WT yeast gro inh, L major viab)
CCN1C(=O)c2cccc3c(NC(=O)c4ccc(S(=O)(=O)N5CCOCC5)cc4)ccc1c23	none
CC1CCCN(Cc2c(O)ccc3c(=O)c(-c4nc5ccccc5s4)c(N)oc23)C1 (configuration not stated)	L major viab 101 (no result: WT yeast gro inh)
CCN1CCn2c3c(c4cc(Cl)ccc42)CCCC31 (configuration not stated)	L major viab 54.4
COc1ccc(N(C)C(=O)c2cc3c(Cl)nc4ccccc4c3s2)cc1	none
Cn1c(/C=N/O)nc2ccccc21	none (no result: Arbovirus inh, WT yeast gro inh, L major viab)
CC(C)(c1ccccc1)c1ccc(OCCn2cnc3ccccc3c2=O)cc1	CHOP inh 77 (no result: WT yeast gro inh)
COc1ccc(C2CC(O)(c3ccccc3)Oc3c(C)ccc(C)c32)cc1 (configuration not stated)	CHOP inh 98 (no result: Arbovirus inh, WT yeast gro inh, L major viab)
CCOc1ccc(CC(=O)C2=C(N3CCOCC3)CC(C)(C)CC2=O)cc1OCC	none
CCCN(CCC)S(=O)(=O)c1cccc(-c2csc(C)n2)c1	none (no result: Arbovirus inh, WT yeast gro inh, L major viab)
Cc1ccc(C2CC(c3ccccc3)=NN2c2ccccc2)o1 (configuration not stated)	L major viab 99.8
CCOC(=O)C1CCN(c2ccc([N+](=O)[O-])cc2)CC1	none
COc1ccccc1/C=C1\SC(=S)N(CCC(=O)NC2=NCCS2)C1=O	L major viab 52
Cc1cc([N+](=O)[O-])nn1CC(=O)NCCc1c[nH]c2ccccc12	none
Cc1cc(C)n(-c2nnc(C)n2/N=C/c2cc(Br)ccc2OCc2ccccc2)n1	CHOP inh 91.8, L major viab 89.2
O=C(CCNc1cccc(Cl)c1)c1ccco1	L major viab 83
COc1ccc(Cl)cc1CN1CCOCC1	none (no result: Arbovirus inh, WT yeast gro inh, L major viab)
CC(C)c1csc(CN2CCN(Cc3ccccc3)C(CCO)C2)n1 (configuration not stated)	none
COc1cc(NC(=O)NCCN2CCN(c3ccc(Cl)cc3)CC2)ccc1C	CHOP inh 84.4
Cc1ccc(-c2csc(NC(=O)COC(=O)c3cccc(S(=O)(=O)N4CCOCC4)c3)n2)cc1	none
CCOc1ccccc1NC(=O)COC(=O)CSc1ccc(Cl)cc1	L major viab 56.7
COc1cc(NC(=O)c2ccc([N+](=O)[O-])o2)ccc1NC(=O)c1cccs1	WT yeast gro inh 94.8, L major viab 100.0
COc1ccccc1NC(=O)C1=C(C)N(c2ccccc2)C(=S)NC1c1cccc(C(F)(F)F)c1 (configuration not stated)	none
COc1cccc(NC(=O)CN2CCN(c3ccc(F)cc3)CC2)c1	none
COc1ccc(/C=N/n2cnc3c([nH]c4ccc(F)cc43)c2=O)cc1CSc1ccccn1	CHOP inh 80 (no result: Arbovirus inh, WT yeast gro inh, L major viab)
O=C(CCl)NN1C(=O)NC2(CCCCC2)C1=O	none
CC1(C(=O)NCc2ccc(F)cc2)Oc2ccccc2NC1=O (configuration not stated)	none
COC(=O)c1c(-c2ccc3ccccc3c2)csc1NC(=O)Cc1ccc(OC)c(OC)c1	none
Cc1cc(-c2cc(C(=O)NCc3ccccc3)on2)nc(S(C)(=O)=O)n1	none (no result: Arbovirus inh, WT yeast gro inh, L major viab)
CN1CCN(Cc2nc3c(c(=O)n(C)c(=O)n3C)n2Cc2ccccc2Cl)CC1	none (no result: CHOP inh, L major viab)
CCCCN(C(=O)c1ccc(S(=O)(=O)N(C)C)cc1)c1ccccc1	none (no result: Arbovirus inh, WT yeast gro inh, L major viab)
O=C(CSc1nccc(=O)[nH]1)Nc1ccc(F)c(Cl)c1	none
Cn1c(CSCc2ccc(Cl)cc2)nnc1SCC(=O)Nc1nc2ccccc2s1	CHOP inh 92
Cc1nnc(SCc2ccc(F)cc2)n1NC/C=C/c1ccccc1	none
CCOc1cc(-c2nc(-c3ccc(C)nc3OC)no2)cc(OCC)c1OCC	CHOP inh 77
COc1ccc(C(=O)CSc2nnc(C3CCCCC3)n2N)c(OC)c1	L major viab 53
O=C(Nc1ccc2oc(-c3cccnc3)nc2c1)c1ccc(Br)o1	CHOP inh 77
COc1ccccc1CNC(=O)Nc1cccs1	none
CN=C1SC(CC(=O)Nc2c(C)cccc2C)C(=O)N1/N=C/c1cccs1 (configuration not stated)	L major viab 55
CN(C)CCC1Sc2ccccc2Oc2ccccc21 (configuration not stated)	L major viab 100
CCOC(=O)C1=NNC(C(=O)c2ccccc2)C1c1ccc(Cl)cc1 (configuration not stated)	none (no result: Arbovirus inh, WT yeast gro inh, L major viab)
Cc1ccc(OCCCCNC2CCCCC2)c(C)c1	L major viab 94
NC(=O)CSc1nnc(COc2ccccc2)n1Cc1ccco1	none
CCn1cc(C2C(C(=O)Nc3cc(C)ccn3)=C(C)NC3=C2C(=O)CC(C)(C)C3)c(C)n1 (configuration not stated)	none
O=C(CN1CCCCC1)Nc1cccc(Cl)c1	none
Cc1cc(NC(=O)c2cc(-c3ccccc3)on2)no1	none
Cc1nn(Cc2ccccc2)c(C)c1/C=N/NC(=O)c1ccccc1O	none (no result: Arbovirus inh, WT yeast gro inh, L major viab)
O=C1/C(=C/c2ccccn2)SC(=S)N1Cc1ccccc1	none (no result: Arbovirus inh, WT yeast gro inh, L major viab)
CC(=O)Nc1ccc(C(=O)OCc2ccccc2Br)cc1	WT yeast gro inh 76
C=C(C)C1CC=C(C)/C(=N/NC(=O)COc2cccc(C)c2)C1 (configuration not stated)	none
Cc1ccc(C)c(OCCCNC2CCCC2)c1C	L major viab 97
O=C(CSc1ncn[nH]1)Nc1ccccc1Sc1ccccc1	L major viab 69.8
Cc1ccccc1/C=C1\OC(=O)c2ccccc21	CHOP inh 87
Cc1cccc(N=C2NC(=O)/C(=C3/C(=O)N(C)c4ccccc43)S2)c1C	CHOP inh 88, Arbovirus inh 43, L major viab 68
Cc1cccc(N2CCN(c3cccc(C)c3)C2c2cccnc2)c1	L major viab 99.2 (no result: CHOP inh)
COc1cc(C(C(=O)NCc2ccccc2)N(Cc2ccco2)C(=O)c2cnccn2)cc(OC)c1OC (configuration not stated)	none
COc1ccc(CCNC(=O)c2cccnc2SC)cc1	none
Cc1ccc(S(=O)(=O)c2c(C)nn(C(C)(C)C)c2OC(=O)C2CCCC2)cc1	CHOP inh 77, WT yeast gro inh 72
CNn1cnc2ccsc2c1=O	none (no result: Arbovirus inh, WT yeast gro inh, L major viab)
CCCCN(C(=O)c1ccc(S(=O)(=O)N(C)C)cc1)c1nc2ccccc2s1	CHOP inh 70.7
Cn1cc(C(=O)N/N=C/C(Br)=C\c2ccccc2)ccc1=O	L major viab 80
CCOc1cc(/C=C2\CCC/C(=C\c3cc(Cl)c(O)c(OCC)c3)C2=O)cc(Cl)c1O	CHOP inh 93, L major viab 93
C/C(=N/OC(=O)c1ccc(Cl)cc1Cl)c1oc(C)nc1C	none (no result: Arbovirus inh, WT yeast gro inh, L major viab)
O=C1c2cccc3cccc(c23)C(=O)N1c1ccc2ncccc2c1	CHOP inh 88.9

Bioassay records deposited in PubChem BioAssay by several laboratories.
